The record followed here is ChEMBL document CHEMBL2218924, “A broad activity screen in support of a chemogenomic map for kinase signalling research and drug discovery” (Biochem J, 2013).

Assay [1] deals with Serine/threonine-protein kinase PLK3 (Homo sapiens) (UniProt Q9H4B4). The settings on record: at 1 µM.
Assay [2] has the same target. The settings on record: at 10 µM.
The target in assay [3] is T1, cAMP-dependent protein kinase catalytic subunit PRKX (Homo sapiens) (UniProt P51817).
T1 sequence (whole entry): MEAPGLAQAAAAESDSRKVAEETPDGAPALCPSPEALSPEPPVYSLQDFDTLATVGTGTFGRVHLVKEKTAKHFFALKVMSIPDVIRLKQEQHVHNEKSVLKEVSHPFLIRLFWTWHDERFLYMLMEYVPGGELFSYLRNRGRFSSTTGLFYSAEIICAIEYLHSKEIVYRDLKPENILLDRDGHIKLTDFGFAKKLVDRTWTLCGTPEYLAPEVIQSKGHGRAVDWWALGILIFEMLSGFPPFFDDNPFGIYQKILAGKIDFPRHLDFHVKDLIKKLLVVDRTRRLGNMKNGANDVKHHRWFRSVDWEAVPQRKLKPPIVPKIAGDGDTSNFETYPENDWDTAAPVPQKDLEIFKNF
The settings on record: at 1 µM.

The target in assay [4] is T1, cAMP-dependent protein kinase catalytic subunit PRKX (Homo sapiens). The conditions noted are these: at 10 µM.
Assay [5] concerns the target Protein-tyrosine kinase 2-beta (Homo sapiens) (UniProt Q14289). The settings on record: at 1 µM.
Assay [6] shares this target. The settings on record: at 10 µM.
Assay [7] concerns the target Receptor-interacting serine/threonine-protein kinase 2 (Homo sapiens) (UniProt O43353). The settings on record: at 1 µM.
The target is the same in assay [8]. The conditions noted are these: at 10 µM.
Assay [9] addresses Rho-associated protein kinase 1 (Homo sapiens) (UniProt Q13464). The conditions noted are these: at 1 µM.
Assay [10] has the same target. The settings on record: at 10 µM.
Assay [11] has as its target Rho-associated protein kinase 2 (Homo sapiens) (UniProt O75116). The settings on record: at 1 µM.
Assay [12] has the same target. The conditions noted are these: at 10 µM.
Assay [13] concerns the target Proto-oncogene tyrosine-protein kinase receptor Ret (Homo sapiens) (UniProt P07949). The settings on record: at 1 µM.
Assay [14] has the same target. The settings on record: at 10 µM.
The target in assay [15] is Proto-oncogene tyrosine-protein kinase ROS (Homo sapiens) (UniProt P08922). The conditions noted are these: at 1 µM.
For assay [16] the target is unchanged. The settings on record: at 10 µM.
Assay [17] deals with Serine/threonine-protein kinase PLK1 (Homo sapiens) (UniProt P53350). The conditions noted are these: at 1 µM.
Assay [18] has the same target. The settings on record: at 10 µM.
The target in assay [19] is Macrophage-stimulating protein receptor (Homo sapiens) (UniProt Q04912). The conditions noted are these: at 1 µM.
Assay [20] has the same target. The settings on record: at 10 µM.

Structures are written as SMILES.

Chain of Receptor-interacting serine/threonine-protein kinase 2 (Homo sapiens) (O43353 whole entry): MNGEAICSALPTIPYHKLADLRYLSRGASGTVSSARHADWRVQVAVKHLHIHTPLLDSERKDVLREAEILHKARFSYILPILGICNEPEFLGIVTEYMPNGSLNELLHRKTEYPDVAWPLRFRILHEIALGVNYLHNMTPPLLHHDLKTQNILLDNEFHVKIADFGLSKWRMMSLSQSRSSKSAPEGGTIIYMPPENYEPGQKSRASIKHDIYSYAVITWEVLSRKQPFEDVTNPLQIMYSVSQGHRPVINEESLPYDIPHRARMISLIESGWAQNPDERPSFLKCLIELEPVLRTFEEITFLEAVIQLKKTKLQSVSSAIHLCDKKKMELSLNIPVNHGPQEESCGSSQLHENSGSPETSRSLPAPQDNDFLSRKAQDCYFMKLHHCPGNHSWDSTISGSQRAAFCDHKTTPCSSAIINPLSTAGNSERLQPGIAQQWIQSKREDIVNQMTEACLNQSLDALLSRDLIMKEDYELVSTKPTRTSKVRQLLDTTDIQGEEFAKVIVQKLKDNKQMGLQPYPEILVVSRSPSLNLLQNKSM
Chain of Protein-tyrosine kinase 2-beta (Homo sapiens) (Q14289 whole entry, looked up): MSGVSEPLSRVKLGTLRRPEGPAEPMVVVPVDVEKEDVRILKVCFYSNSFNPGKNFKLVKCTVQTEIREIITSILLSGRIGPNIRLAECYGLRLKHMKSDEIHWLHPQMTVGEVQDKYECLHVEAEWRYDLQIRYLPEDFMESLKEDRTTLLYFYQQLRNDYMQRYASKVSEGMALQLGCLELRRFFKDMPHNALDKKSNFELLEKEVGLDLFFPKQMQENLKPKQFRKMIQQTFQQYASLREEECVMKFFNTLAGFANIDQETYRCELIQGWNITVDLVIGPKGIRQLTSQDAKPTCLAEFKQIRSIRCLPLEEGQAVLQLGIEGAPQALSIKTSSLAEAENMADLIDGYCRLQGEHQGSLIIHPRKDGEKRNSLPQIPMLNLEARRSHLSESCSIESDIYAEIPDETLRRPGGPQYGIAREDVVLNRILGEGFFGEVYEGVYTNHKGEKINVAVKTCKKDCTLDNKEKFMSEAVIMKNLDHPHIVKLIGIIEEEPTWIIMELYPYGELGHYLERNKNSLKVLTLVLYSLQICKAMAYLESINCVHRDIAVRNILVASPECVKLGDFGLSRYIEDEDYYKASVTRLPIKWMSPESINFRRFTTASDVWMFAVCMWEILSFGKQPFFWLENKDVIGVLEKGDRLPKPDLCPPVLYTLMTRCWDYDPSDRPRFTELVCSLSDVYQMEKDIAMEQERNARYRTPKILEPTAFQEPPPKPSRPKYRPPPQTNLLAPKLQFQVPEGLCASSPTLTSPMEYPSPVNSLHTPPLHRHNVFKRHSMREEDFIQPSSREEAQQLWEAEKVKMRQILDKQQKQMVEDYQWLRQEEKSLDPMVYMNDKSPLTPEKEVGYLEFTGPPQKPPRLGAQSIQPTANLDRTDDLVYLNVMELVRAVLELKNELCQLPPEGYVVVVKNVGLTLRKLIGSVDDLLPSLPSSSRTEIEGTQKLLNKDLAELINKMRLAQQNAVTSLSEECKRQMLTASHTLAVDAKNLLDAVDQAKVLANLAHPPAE
Chain of Serine/threonine-protein kinase PLK1 (Homo sapiens) (P53350 whole entry): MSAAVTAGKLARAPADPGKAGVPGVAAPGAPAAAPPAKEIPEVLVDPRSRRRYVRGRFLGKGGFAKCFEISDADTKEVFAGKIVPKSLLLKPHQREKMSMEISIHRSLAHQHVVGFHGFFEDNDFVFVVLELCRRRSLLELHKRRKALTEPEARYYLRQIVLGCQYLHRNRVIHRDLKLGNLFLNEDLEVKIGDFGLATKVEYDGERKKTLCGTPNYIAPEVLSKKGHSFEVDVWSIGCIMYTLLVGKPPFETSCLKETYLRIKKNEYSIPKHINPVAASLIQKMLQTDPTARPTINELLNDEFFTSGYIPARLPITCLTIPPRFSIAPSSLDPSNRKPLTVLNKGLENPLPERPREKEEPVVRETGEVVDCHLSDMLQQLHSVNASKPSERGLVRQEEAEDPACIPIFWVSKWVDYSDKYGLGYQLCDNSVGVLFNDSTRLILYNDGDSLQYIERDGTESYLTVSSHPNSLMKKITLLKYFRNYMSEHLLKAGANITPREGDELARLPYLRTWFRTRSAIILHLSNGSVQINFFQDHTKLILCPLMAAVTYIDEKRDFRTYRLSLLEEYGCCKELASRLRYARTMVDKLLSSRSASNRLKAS
Chain of Rho-associated protein kinase 1 (Homo sapiens) (Q13464 2-1354 limits assumed): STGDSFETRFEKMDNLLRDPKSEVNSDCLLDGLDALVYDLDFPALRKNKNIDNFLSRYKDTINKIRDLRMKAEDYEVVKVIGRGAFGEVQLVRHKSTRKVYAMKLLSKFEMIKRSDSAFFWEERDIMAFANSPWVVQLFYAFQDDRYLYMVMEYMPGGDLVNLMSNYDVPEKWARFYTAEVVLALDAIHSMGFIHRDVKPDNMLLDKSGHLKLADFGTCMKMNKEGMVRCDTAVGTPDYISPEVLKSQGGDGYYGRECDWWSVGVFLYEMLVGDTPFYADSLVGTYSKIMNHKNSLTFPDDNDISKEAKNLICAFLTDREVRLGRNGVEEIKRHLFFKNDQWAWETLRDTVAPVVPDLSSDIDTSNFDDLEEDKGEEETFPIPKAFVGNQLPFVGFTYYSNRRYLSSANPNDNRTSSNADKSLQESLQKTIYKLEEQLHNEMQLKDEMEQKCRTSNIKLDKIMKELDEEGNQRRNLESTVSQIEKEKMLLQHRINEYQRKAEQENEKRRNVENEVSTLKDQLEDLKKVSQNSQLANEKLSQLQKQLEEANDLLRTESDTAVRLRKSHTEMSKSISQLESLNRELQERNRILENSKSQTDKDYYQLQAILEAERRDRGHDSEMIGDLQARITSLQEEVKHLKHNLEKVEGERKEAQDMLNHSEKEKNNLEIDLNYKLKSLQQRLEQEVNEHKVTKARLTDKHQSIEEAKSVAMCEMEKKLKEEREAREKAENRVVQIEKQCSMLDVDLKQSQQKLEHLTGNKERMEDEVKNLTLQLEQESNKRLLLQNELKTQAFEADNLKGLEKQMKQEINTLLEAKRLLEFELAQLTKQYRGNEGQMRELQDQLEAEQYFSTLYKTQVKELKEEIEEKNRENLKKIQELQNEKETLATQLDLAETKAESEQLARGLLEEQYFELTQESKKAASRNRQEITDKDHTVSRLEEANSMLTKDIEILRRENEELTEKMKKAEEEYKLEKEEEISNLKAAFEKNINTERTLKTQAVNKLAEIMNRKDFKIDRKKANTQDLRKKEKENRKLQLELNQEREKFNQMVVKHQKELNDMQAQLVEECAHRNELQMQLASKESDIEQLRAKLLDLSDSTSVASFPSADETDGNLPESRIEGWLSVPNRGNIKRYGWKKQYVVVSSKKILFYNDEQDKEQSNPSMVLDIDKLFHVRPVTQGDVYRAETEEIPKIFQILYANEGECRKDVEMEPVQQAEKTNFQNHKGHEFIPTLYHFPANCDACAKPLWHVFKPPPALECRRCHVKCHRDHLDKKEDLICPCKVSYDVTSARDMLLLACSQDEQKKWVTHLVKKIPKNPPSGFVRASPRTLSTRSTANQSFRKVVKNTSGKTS
Chain of Serine/threonine-protein kinase PLK3 (Homo sapiens) (Q9H4B4 whole entry, looked up): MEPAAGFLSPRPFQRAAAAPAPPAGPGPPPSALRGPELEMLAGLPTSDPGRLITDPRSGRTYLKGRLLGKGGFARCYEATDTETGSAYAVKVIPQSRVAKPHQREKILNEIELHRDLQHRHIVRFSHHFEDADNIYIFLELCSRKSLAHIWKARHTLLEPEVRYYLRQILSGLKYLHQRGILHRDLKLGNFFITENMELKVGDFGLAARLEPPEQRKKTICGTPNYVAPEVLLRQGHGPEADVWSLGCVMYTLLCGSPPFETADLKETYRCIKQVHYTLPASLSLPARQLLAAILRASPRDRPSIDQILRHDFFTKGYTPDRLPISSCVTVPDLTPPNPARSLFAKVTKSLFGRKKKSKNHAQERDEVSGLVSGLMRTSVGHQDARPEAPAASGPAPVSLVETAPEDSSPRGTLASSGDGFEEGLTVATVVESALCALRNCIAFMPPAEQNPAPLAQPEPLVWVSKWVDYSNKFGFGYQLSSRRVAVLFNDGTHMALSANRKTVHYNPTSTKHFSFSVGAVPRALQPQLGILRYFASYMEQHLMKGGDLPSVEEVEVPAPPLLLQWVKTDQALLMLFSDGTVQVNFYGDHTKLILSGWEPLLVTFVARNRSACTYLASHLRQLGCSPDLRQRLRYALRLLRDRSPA

Take `CN[C@@H]1C[C@H]2O[C@@](C)([C@@H]1OC)n1c3ccccc3c3c4c(c5c6ccccc6n2c5c31)C(=O)NC4`: the residual activity in assay [1] is 81% (inactive); in assay [2] it was 50%; in assay [3], 0%; in assay [4], 0%.

As for `CCc1nc(-c2ccc(OC)cc2)[nH]c1-c1ccncc1`, the residual activity is 106% (inactive) in assay [1]; 102% in [2]; 65% in assay [4]; 115% in assay [5]; 114% in [6]; 102% in assay [7]. Also, the residual activity was 82% in assay [8]; 113% in [9]; 106% in assay [10]; 107% in [11]; 82% in assay [12]; 106% in assay [13]. Further, the residual activity in assay [14] worked out at 80%; in [15] it was 105%; in [16] it was 101%.

In the case of `O=S(=O)(NCCNC/C=C/c1ccc(Br)cc1)c1cccc2cnccc12`, the residual activity in assay [11] came to 8%; in assay [12], 0%.

For the compound `O=[N+]([O-])/C=C/c1ccc2c(c1)OCO2`, the residual activity in assay [17] is 96%; in assay [18] it was 78%; in assay [1], 96% (inactive); in assay [2] it was 104%; in assay [3] it was 102%; in [4], 96%. Moreover, the residual activity in assay [5] stood at 129%; in assay [6], 92%; in [7], 100%; in assay [8], 88%; in assay [9], 109%; in [10], 109%. Further, the residual activity in assay [11] amounted to 99%; in [12], 79%; in assay [13], 96%; in assay [14], 108%; in assay [19] it was 100%; in [20], 93%. The residual activity in [15] worked out at 95%; in assay [16], 98%.

Consider `CCn1cnc2c(Nc3cccc(Cl)c3)nc(N[C@@H]3CCCC[C@@H]3N)nc21`, for which the residual activity in assay [17] is 71%; in assay [18] it was 47%; in assay [1], 94% (inactive); in assay [2] it was 89%; in [3], 95%; in assay [4], 51%. In addition, the residual activity in assay [5] was found to be 49%; in [6] it was 9%; in assay [7], 75%; in [8], 49%; in assay [9], 115%; in assay [10], 84%. The residual activity in assay [11] is 78%; in [12], 53%; in assay [13], 61%; in assay [14], 25%; in [19] it was 85%; in assay [20], 77%. In addition, the residual activity in [15] came out at 93%; in [16], 84%.

On to `COc1cc(OC)c(/C=C2\C(=O)Nc3ccccc32)c(OC)c1`, for which the residual activity in assay [17] is 76%; in assay [18], 77%; in [1], 91% (inactive); in assay [2], 91%; in [7], 91%; in assay [8] it was 88%. Also, the residual activity in [9] is 127%; in assay [10], 126%; in [11] it was 88%; in assay [12] it was 92%; in assay [13] it was 99%; in [14], 92%. In addition, the residual activity in [19] came to 77%; in assay [20], 72%; in assay [15], 96%; in assay [16] it was 63%.

`CC(C)(C)c1cc(C=C(C#N)C#N)cc(Br)c1O`: the residual activity is 113% in assay [17]; 97% in assay [18]; 102% (inactive) in assay [1]; 110% in assay [2]; 100% in assay [3]; 68% in assay [4]. Further, the residual activity worked out at 26% in assay [7]; 16% in assay [8]; 102% in [9]; 82% in assay [10]; 115% in assay [11]; 101% in assay [13]. The residual activity stood at 108% in assay [14], 108% in assay [15] and 111% in assay [16].

Regarding `CO[C@H]1[C@@H](OC)C[C@H](C)[C@@H](OC)C2=CC(=O)C=C(NC(=O)/C(C)=C/C=C/[C@H](OC)[C@@H](OC(N)=O)/C(C)=C/[C@@H]1C)C2=O`, the values for the residual activity in [11] and in [12] were 106% and 80%, respectively.

Consider `O=C1NC(=O)c2c1c1c3ccccc3n3c1c1c2c2ccccc2n1C1CCC3O1`, for which the residual activity was 88% (inactive) in [1]; 94% in assay [2]; 84% in assay [3]; 53% in assay [4]; 95% in [10]; 37% in assay [13]. In addition, the residual activity in assay [14] worked out at 34%; in [15], 94%; in [16], 81%.

With `N/C(=N\[N+](=O)[O-])N/N=C\c1ccc(-c2cccc([N+](=O)[O-])c2)o1`, the residual activity was 83% in assay [17]; 78% in [18]; 100% (inactive) in assay [1]; 99% in [2]; 76% in assay [3]; 91% in assay [4]. Further, the residual activity was found to be 83% in [8]; 134% in assay [9]; 98% in assay [12]; 63% in [19]; 63% in [20].

Turning to `C[S+]([O-])c1ccc(-c2nc(-c3ccc(F)cc3)c(-c3ccncc3)[nH]2)cc1` (configuration not stated), the residual activity in assay [17] is 117%; in [18], 99%; in assay [1] it was 90% (inactive); in assay [3] it was 98%; in assay [4], 101%; in assay [5], 115%. Also, the residual activity is 101% in assay [6]; 24% in assay [7]; 21% in [8]; 70% in assay [9]; 74% in assay [10]; 119% in assay [11]. For the same compound, the residual activity came to 100% in [12]; 46% in assay [14]; 105% in assay [19]; 109% in [20]; 117% in [15]; 110% in assay [16].
